Screening data as filed in PubChem.
TGFb inhibitor: qHTS for Inhibitors of TGF-b; HepG2 CAGA-GFP TGF-b/SMAD3 reporter, GFP fluorescence, 18 h; TGF-beta stimulated, 500 pg/mL final; Potency, µM (series often up to 46.1 µM), without a hit: at the top dose activity, negative = inhibition, usual class: inhibitors; 1.2% of 410,000 active; also: % is scaled to controls: 0 for no effect and ±100 for the full control effect; nearly all actives have a fitted effect of over 65% in size
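HEPG2 CAGA-GFP reporter cells (1000/well, DMEM with 1% FBS) received compounds, then recombinant TGF-beta at 500 pg/mL final for 18 hours at 37 degrees C. Per-cell GFP summed per well was normalised to unstimulated and stimulated DMSO controls before curve fitting.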
HepG2 tox: qHTS for Inhibitors of TGF-b: Cytotox Counterscreen. HepG2 CAGA-GFP viability, ATP luminescence, 18 h. Potency, µM (titrated, usually from 46.1 µM), for inactives: top-dose activity change, negative = cytotoxicity, actives largely listed as cytotoxic. 0.76% of 410,000 active. AID 588856, 2011
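HepG2 CAGA-GFP cells (1000/well, DMEM with 1% FBS) received compound, then TGF-beta at 500 pg/mL final, and were incubated 18 hours at 37 degrees C. Viability was read by CellTiter-Glo luminescence. Media-only wells were set as complete cell-killing and DMSO as no toxicity.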
ATXN2 expr inh: Primary qHTS for Inhibitors of ATXN expression; 0.72% of 360,000 active; Potency, µM (series often up to 57 µM), without a hit: at the highest dose activity change, negative = inhibition, actives largely listed as inhibitors; HEK-293 ATXN2-luciferase reporter, luminescence, 24 h; also: % is scaled to controls: 0 for no effect and ±100 for the full control effect; nearly all actives have a fitted effect of over 55% in size
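qHTS (up to 57 uM final) was run with 24 h compound exposure of reporter cells at 37 °C. Each well was multiplexed: SteadyGlo luminescence measured ATXN2-luciferase expression after a fluorogenic Gly-Phe-AFC viability readout (25 uM final).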
KB-V1 MDR tox: qHTS assay for MDR1-selective chemotherapeutics: Primary screen using the drug-selected MDR subline cells KB-V1. KB-V1 MDR cells viability, CellTiter-Glo, 72 h. 3.4% of 400,000 active. Potency, µM (top dose mostly 46.1 µM), usual class: cytotoxic; also: % is scaled to controls: 0 for no effect and ±100 for the full control effect; nearly all actives have a fitted effect of over 60% in size
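Cytotoxicity toward P-gp-expressing KB-V1 cells was determined as loss of CellTiter-Glo luminescence after 72 h at 37 degrees C. Compounds were tested in quantitative HTS format across a concentration range, with curves fitted to normalized data.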
KB-3-1 tox: qHTS assay for MDR1-selective chemotherapeutics: Primary screen using the parental adenocarcinoma cell KB-3-1. KB-3-1 viability, CellTiter-Glo ATP luminescence, 72 h. Potency, µM (highest dose often 46.1 µM), hits mostly cytotoxic. 1.4% of 400,000 active; also: % is scaled to controls: 0 for no effect and ±100 for the full control effect; nearly all actives have a fitted effect of over 60% in size
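Parental KB-3-1 adenocarcinoma cells in phenol-red-free DMEM with 10% FBS were pin-treated with compounds at several concentrations, incubated 72 h at 37 °C, and viability read by CellTiter-Glo luminescence; concentration-effect curves were fitted after normalization.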
S2 tox: Viability Counterscreen for Primary qHTS for Inhibitors of ATXN expression. S2 cells (HEK-293 line with an ATXN2-luciferase reporter) viability, CellTiter-Fluor protease fluorescence, 24 h. Potency, µM (doses to about 56.7 µM), most hits filed as cytotoxic. 0.49% of 400,000 active. AID 651635, 2014; also: nearly all actives have a fitted effect of over 40% in size
* marks the source's active call; other numbers are inactive results; i = inactive; ? = inconclusive; / = no result given; ! = a repeat was not active; [ ] = another dose, or the depositor's remark. Rows were chosen to be rich in hits. Some 5.9% of all compounds tested hit in one or more screens of this group. Calls follow the shape of the dose curve; as a rule, active = well fitted curve in the direction sought with a large enough effect; inconclusive = small, poorly fitted or top-dose-only effect, or another doubt; inactive = no such curve, though single readings can be large; an effect the other way counts as inactive or inconclusive. Potency is read from the fitted curve at half-maximal effect.

SMILES	TGFb inhibitor	HepG2 tox	ATXN2 expr inh	KB-V1 MDR tox	KB-3-1 tox	S2 tox
CC(=O)c1cccc(NC(=O)CCn2c(=O)oc3ccccc32)c1	3%	-52%	13%	?	i	i
O=C(NC1CCCCCC1)c1ccc[nH]c1=S	?	2%	23%	i	i	i
Cc1cc(C)n(-c2ccc(NN=C(C#N)C#N)cc2)n1	?	-78%	/	i	i	?
COc1ccccc1CCNC1C2CC3CC(C2)CC1C3 (stereo unspecified)	6%	-51%	-11%	15µM*	i	i
CCN(CC)c1ccc(N=Cc2c(O)n(-c3ccccc3C)c(=O)[nH]c2=O)cc1	18%	-17%	1%	i	i	i
C[C@H]1CCCC(=O)CCC/C=C/c2cc(O)cc(O)c2C(=O)O1	18%	-5%	?	16µM*	i	?
CCCN1CCO[C@@H]2c3cc(O)ccc3OC[C@@H]21	/	/	13%	/	/	/
CC(=O)C1CCC2(O)C3CCC4=CC(=O)CCC4(C)C3CCC12C (stereo unspecified)	-3%	16%	9%	?	i	i
CCOC(=O)[C@]12Cc3cc(C)ccc3[C@H]1N(CCC(=O)OC)C(=O)c1cc(OC)ccc12	/	/	22µM*	21µM*	18µM*	16µM*
O=[N+]([O-])c1ccccc1CCl	-1%	1%	17%	i	i	i
CCC(=NCc1cc(OC)cc(OC)c1)c1c(O)n(C2CCCCC2)c(=O)[nH]c1=O	?	-21%	/	?	i	i
O=C(CN1CC=C(c2ccccc2)CC1)Nc1cc(Cl)ccc1Cl	13µM*	-11%	-1%	?	i	i
COc1ccccc1NS(=O)(=O)c1cc(NC(=O)c2ccc(Cl)nc2)ccc1N1CCCC1	?	0%	-31%	4.1µM*	i	?
CCc1ccccc1NC(=O)C(CC)Oc1ccccc1-c1nnc(-c2ccccc2)o1 (stereo unspecified)	-1%	-3%	?	?	15µM*	?
CCOC(=O)C(O)(c1ccc(NC(=S)NC(=O)c2ccc(Cl)cc2Cl)cc1)C(F)(F)F (stereo unspecified)	0%	-36%	3%	?	i	i
COc1cc(NC(=O)c2cccc3c(-c4cccnc4)coc23)cc(OC)c1OC	3%	-22%	11µM*	7.3µM*	?	?
COc1ccccc1NC(=O)Oc1cccc(OC(=O)c2ccccc2)c1	0%	-13%	/	i	i	?
CCCCCCCCCCCCCCCC[n+]1ccccc1	16µM*	20µM*!	32µM*!	?	5.8µM*!	20µM*
O=C(CCCOc1ccc(Cl)cc1Cl)Nc1cc(S(=O)(=O)N2CCOCC2)ccc1N1CCOCC1	?	3%	-21%	6.5µM*	i	?
CC(=O)C1C(N2CC2)CC2C3CC=C4CC(O)CCC4(C)C3CCC21C (stereo unspecified)	-8%	-3%	0%	?	?	14µM*
COC(=O)C(O)(c1ccc(NC(=S)NC(=O)c2ccc(Cl)cc2Cl)cc1)C(F)(F)F (stereo unspecified)	?	-49%	-6%	18µM*	?	i
CCOc1ccc(N2CC(c3nc4ccccc4n3CCC3CCCCC3)CC2=O)cc1 (stereo unspecified)	-9%	-3%	16%	i	i	?
O=c1nc(/C=C/c2ccc(Cl)cc2Cl)cc(C(F)(F)F)[nH]1	16µM*	11µM*	/	i	i	i
Cc1ccc(-c2nc3ccc(Cl)cc3n2OC(=O)N(C)C)cc1	-1%	-2%	30%	i	i	i
COc1ccc(CNC(=O)Cn2c(=O)oc3cc(S(=O)(=O)N4CCCCCC4)ccc32)cc1	-2%	-36%	/	?	i	/
SMILES	TGFb inhibitor	HepG2 tox	ATXN2 expr inh	KB-V1 MDR tox	KB-3-1 tox	S2 tox
CN(C)C(=O)Oc1ccc(-c2cn3cc(Cl)ccc3n2)cc1	-12%	-36%	0%	4.1µM*	i	i
O=[N+]([O-])c1ccccc1-c1cc(-c2ccccc2)cc(-c2ccccc2)[n+]1Cc1ccccc1Cl	?	-40%	?	i	9.2µM*	?
C[C@H](N)C(=O)c1ccccc1	/	/	9%[116 µM]	/	/	i
O=c1cccc2n1CC1CC2CN(Cc2c(F)cccc2Cl)C1 (stereo unspecified)	1%	-7%	10%	?	i	i
Cc1ccc(C(=O)c2cn(CC(=O)Nc3ccc(C(C)C)cc3)c3nc(C)ccc3c2=O)cc1	8%	3%	-2%	i	i	?
CCCCNC(=O)c1cc(-c2cccnc2)nc2ccc(S(=O)(=O)NCCCC)cc12	6%	-5%	-12%	i	i	?
CCCCn1c(O)c(C(CC)=Nc2ccc(OCC)cc2)c(=O)[nH]c1=O	14%	20%	-14%	21µM*	?	i
Cc1ccc(-c2nc3ccccc3c(=O)n2-c2cc(C)ccn2)cc1	-7%	-7%	7%	15µM*	i	?
Cc1cccc(-n2nc(C)c(C(=O)N3CCN(c4ccccc4)CC3)c2-n2cccc2)c1	?	-13%	/	i	i	/
COc1ccc(C(=O)NCCn2cc(SC(C)c3ccccc3)c3ccccc32)cc1OC (stereo unspecified)	?	-20%	?	i	i	?
COc1ccc(CCNC(=O)c2ccc3c(c2)N(Cc2cccc(Cl)c2)C(=O)CS3)cc1OC	0%	-17%	?	?	i	?
O=C(Nc1c(Cl)cccc1Cl)Oc1cccc2cccnc12	?	-2%	?	?	?	/
C[C@]12Cc3cn[nH]c3C[C@@H]1CC[C@@H]1[C@@H]2CC[C@@]2(C)[C@H]1CC[C@]2(C)O	/	/	-11%	/	/	i
Oc1ccc(Cl)cc1Cc1cc(Cl)ccc1O	?	-74%	28µM*!	?	i	?
